Several values for one entry are separate records, joined by “and”; a condition that tells them apart may be missing. Equal entries are not always repeated. Compounds without any hit were thinned out: in the full panel of roughly 83,000, 20% have a hit.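 Compound tested at a single concentration for 48 hours in 96-well plates; a percent growth value below 10 was scored as active.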 Activity calls are given as the source filed them.
test system: SK-MEL-5 melanoma; experiment: NCI-60 one-dose screen, 48 h (100 = growth as untreated, 0 = no growth, -100 = all killed); settings: 10 µM unless noted
Method: Growth inhibition of the SK-MEL-5 human tumor cell line is measured as a screen for anti-cancer activity. Cells are grown in 96 well plates and exposed to the test compound for 48 hours. Compounds are tested at a single concentration, which is 10^-5 M for most compounds. The reported endpoint is percent growth (GI% or GIPRCNT), where numbers from 0 - 100% represent growth inhibition, and numbers from -100% - 0 represent cell death. For example, a value of 40 represents 60% growth inhibition. A value of 0 means no net growth occurred over the course of the experiment. A value of -40 indicates 40% of cells at the beginning of the experiment died by the end of the experiment. A value of -100 means all cells are dead at the end of the experiment.
NCI-60 Human Tumor Cell Lines Screen was performed using the standard one-dose NCI protocol, which is described in more detail at https://dtp.cancer.gov/discovery_development/nci-60/default.htm.
Compounds with GIPRCNT values below 10 were considered active. Activity score was based on GIPRCNT using the following formula: […]
Score is 0 for GIPRCNT values of 100 or above, 50 for GIPRCNT values of 0, and 100 for GIPRCNT values of -100.

SMILES	growth
Fc1ccc(NC(c2ccc(F)cc2)C2CCN(CCCCc3ccccc3)CC2)cc1 (stereo not given)	-3.5% (active)
Cc1ccc(NC(=O)c2sc3nc(C)c(C(=O)c4ccccc4)cc3c2N)cc1	94.1% (inactive)
C=C1C(=O)O[C@H]2[C@H]1CC/C(CNS(=O)(=O)c1ccc3ccccc3c1)=C\CC[C@@]1(C)O[C@@H]21	31.8% (inactive)
c1ccc(Cc2cccc[n+]2C(c2ccccc2)c2ccccc2)cc1	14.5% (inactive)
O=C1C(N2CCOCC2)=C(I)C(=O)c2ncccc21	89.4% (inactive)
CCOC(=O)c1c(-c2ccc(OC)cc2)c(C#N)c2c(C#N)c(N)nn2c1N	19.3% (inactive)
O=C(CCN1CCOCC1)Nc1cccc(-n2cc(-c3ccncc3)c(-c3ccc(Cl)c(O)c3)n2)c1	20.3% (inactive)
COc1ccc(C(=O)c2ccc(OC)c(OC)c2OC)cc1	18.8% (inactive)
NS(=O)(=O)c1ccc(C(=O)N=Nc2c(O)[nH]c3c(F)cccc23)cc1	101% (inactive)
N=C(N)c1ccc(-c2ccc(-c3ccc(Cl)c(Cl)c3)s2)cc1	94.8% (inactive)
CC1(Cc2ccccc2)CC2=C(C(=O)O1)C(c1ccccc1)NC(=O)N2 (stereo not given)	95% (inactive)
O=C1OCC2=C1C(c1cccc(C(F)(F)F)c1)c1cc3c(cc1N2CCO)CCC3 (stereo not given)	0.201% (active)
Cc1ccc2nc3ccccc3c(NCc3ccc(Cl)cc3)c2c1	54% (inactive)
CCN(CC)/C([O-])=c1\cccc\c1=C1\N=C(c2ccccc2)N=C1[n+]1ccc(-c2ccccc2)cc1	93.8% (inactive)
CN1Cn2c(ccc2C(F)(F)F)C(=O)CS1(=O)=O	103% (inactive)
Cc1cc(N2CCN(CC(=O)Nc3ccc4c(ccn4Cc4ccccc4)c3)CC2)nc(N2CCCCCC2)n1	49.2% (inactive)
O=C1/C(=C/c2cn(-c3ccccc3)nc2-c2ccccc2)SC(=S)N1c1ccc(Cl)cc1	78.5% (inactive)
COc1cc(Cl)cc(-c2nn(C(=O)NS(=O)(=O)c3ccc(Cl)cc3)cc2-c2ccncc2)c1	95.2% (inactive)
CC(=NCc1ccccc1)c1ccc(O)cc1O	95% (inactive)
CNC(=O)c1cc(Oc2ccc3nc(NC(=O)Nc4ccc(C(F)(F)F)cc4)sc3c2)ccn1	56.9% (inactive)

SMILES	growth
CN(C)CCCn1c2c(c3ccc(N4CCNCC4)cc3c1=O)C(=O)c1ccccc1-2	28.7% (inactive)
N=C(N)c1ccc(-c2ccc(-c3ccc(F)cc3)s2)nc1	77% (inactive)
COc1cc2nc3cc([N+](=O)[O-])ccc3c(NCCNCC(C)(C)O)c2cc1OC	-71.3% (active)
COc1nc(=O)n(C2C=CC(=O)O2)cc1F (stereo not given)	94.9% (inactive)
CCOc1ccc(N2C(N)=NC(N)=NC2(C)C)cc1	4.48% (active) and 102% (inactive)
Nc1[nH]nc(Nc2ccccc2)c1-c1nc2ccccc2s1	57.6% (inactive)
COc1cc(CNC(=O)CCCC/C=C/C(C)C)ccc1OCc1cn(-c2ccc([N+](=O)[O-])cc2)nn1	76.1% (inactive)
CCC(=O)Oc1cc(Cl)c(Cl)cc1Cl	105% (inactive)
O=C1C(=C(O)c2ccccc2)C(=O)c2ccccc21	107% (inactive)
Cc1ccc(C(=O)c2ccc(CC(=O)N=Nc3c(O)[nH]c4ccc(OC(F)(F)F)cc34)n2C)cc1	97.3% (inactive)
O=[N+]([O-])c1ccc(S(=O)Cc2ccccc2)c([N+](=O)[O-])c1 (stereo not given)	88% (inactive) and 75.9% (inactive)
COc1ccc2c(c1)oc1c(C)c3c(c(C)c12)C(=O)N(Nc1ccccc1)C3=O	100% (inactive)
Nc1nc2c(s1)CCc1cn(S(=O)(=O)c3ccccc3)cc1-2	90.1% (inactive) and 95% (inactive)
ON=C1CCCCCCCC1	106% (inactive)
O=C(/C=C/c1ccc([N+](=O)[O-])cc1)c1ccccc1	94.5% (inactive)
CN1CCCc2cc(/C=C3\SC(=S)N(C(Cc4ccc(O)cc4)C(=O)O)C3=O)ccc21 (stereo not given)	100% (inactive)
O=C(NCCCN1CCCCC1)c1ccc(-c2nc3ccc4[nH]ncc4c3c3c2CCCC3)cc1	76.2% (inactive)
COC(=O)c1[nH]nc(OC)c1C1(C(C#N)c2nc3ccccc3s2)CCCc2ccccc21 (stereo not given)	97.8% (inactive)
O=S(=O)(Nc1cc(Sc2cccc3cccnc23)c(O)c2ccccc12)c1ccc(F)cc1	-40.2% (active)
Cc1ccc(C(=O)Nc2nc3c(s2)CN(Cc2ccccc2)CC3)cn1	79.3% (inactive)

Reference: PubChem BioAssay (NCI)
